Only some compounds are listed: those with a hit (about 7.3% of all), similar ones and a draw of the others.
Tau ThT inhib – tau fibrillization inhibition (ThT binding); actives 2.1% (n = 270,000); recombinant tau K18 P301L, heparin-induced fibrillization, ThT fluorescence; P10636; Potency, µM (doses to about 57.4 µM), hits mostly inhibitors; note: nearly all actives have a fitted effect of over 55% in size
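Tau K18 P301L fragment (15 uM unlabeled plus 0.24 uM Alexa 594-labeled) in 100 mM sodium acetate pH 7 with compound, fibrillization induced by 20 uM heparin for 6 hr at 37 C. Thioflavin T (30 uM) added, fluorescence read after 1 hr (ex 450, em 510 nm).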
Tau FP inhib – tau fibrillization inhibition (FP). actives 0.39% (n = 280,000). K18 P301L tau heparin fibrillization, Alexa594 FP, 6 h. Potency, µM (highest dose often 57.7 µM), hits mostly inhibitors. AID 1468; note: nearly all actives have a fitted effect of over 55% in size
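FP of Alexa 594-tau after heparin (20 uM) induction. Substrate: human K18 P301L, 15 uM unlabeled, 0.24 uM labeled. Buffer 100 mM sodium acetate pH 7. 6 hr, 37 C.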
RORgamma inh – ROR gamma (mouse) transcription inhibition. P51450. Drosophila S2 Gal4-RORgamma UAS-luciferase reporter, 20 h. Potency, µM (doses to about 53.6 µM), hits mostly inhibitors. actives 5.4% (n = 310,000). AID 2551; note: nearly all actives have a fitted effect of over 60% in size
Target sequence (P51450 whole entry, looked up, the tested form may be a part): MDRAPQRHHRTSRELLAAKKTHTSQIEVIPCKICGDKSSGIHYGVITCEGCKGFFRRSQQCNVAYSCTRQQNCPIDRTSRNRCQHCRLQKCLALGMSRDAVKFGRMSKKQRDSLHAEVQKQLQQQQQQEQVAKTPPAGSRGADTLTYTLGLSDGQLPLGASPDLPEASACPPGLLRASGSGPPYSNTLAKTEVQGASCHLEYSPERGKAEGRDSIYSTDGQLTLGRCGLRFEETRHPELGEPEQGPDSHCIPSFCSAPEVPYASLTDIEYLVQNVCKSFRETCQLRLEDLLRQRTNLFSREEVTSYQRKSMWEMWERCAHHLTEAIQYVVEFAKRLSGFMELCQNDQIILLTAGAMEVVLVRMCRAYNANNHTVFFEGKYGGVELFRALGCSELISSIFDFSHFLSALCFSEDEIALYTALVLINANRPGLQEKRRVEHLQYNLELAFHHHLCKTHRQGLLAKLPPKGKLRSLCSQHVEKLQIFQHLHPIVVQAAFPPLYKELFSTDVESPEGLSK
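Using a luciferase readout, inhibitors were identified by reduced reporter activity in Drosophila cells coexpressing a copper-inducible Gal4–ROR gamma fusion and UAS-driven Photinus luciferase, incubated 20 hr after 700 uM copper sulfate.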
VP16 counter – counter-screen for ROR gamma inhibitors: Gal4-VP16 reporter | Drosophila S2 Gal4-VP16 UAS-luciferase, luminescence, 20 h | Potency, µM (top dose mostly 53.6 µM), usual class: inhibitors | actives 3.5% (n = 310,000) | AID 2546;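 note: Gal4-VP16 expression switched on by copper sulfate through the metallothionein promoter; nearly all actives have a fitted effect of over 50% in size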
Tau fluor counter – counter-screen for tau fibril formation inhibitors | tau K18 P301L (four-repeat tau fragment) Alexa594 fluorescence, heparin fibrillization | Potency, µM (doses to about 57.7 µM) | actives 0.93% (n = 280,000) | AID 1463; note: nearly all actives have a fitted effect of over 55% in size
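Human K18 P301L tau (15 uM unlabeled plus 0.24 uM Alexa 594-labeled, final) in 100 mM sodium acetate pH 7 was mixed with compound and 20 uM heparin and incubated 6 hr at 37 C.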
A number is an active result; - = inactive; ? = inconclusive; . = no result given; [ ] = dose if it differs, or a comment. Calls come from the whole dose curve; as a rule, active = well fitted curve in the direction sought with a large enough effect; inconclusive = small, poorly fitted or top-dose-only effect, or another doubt; inactive = no such curve, though single readings can be large; an effect the other way counts as inactive or inconclusive.

SMILES	Tau ThT inhib	Tau FP inhib	RORgamma inh	VP16 counter	Tau fluor counter
COc1cc(NC(=O)CSc2nnc(C)n3c2cc2oc(C)cc23)cc(OC)c1	?	-	.	.	-
Cc1ccc(C)c(-c2nnc(NC(=O)c3ccc4c(c3)OCCO4)o2)c1	?	-	.	.	-
CNC(=S)NNC(=O)c1ccc(C(C)(C)C)cc1	-	-	2.2µM	?	-
CCC(=O)N1CCc2cc(Br)cc(S(=O)(=O)N3CCN(c4ccc(C)cc4)C(C)C3)c21 (configuration not stated)	-	-	.	.	-
CC(=O)Nc1ccc2nc(-c3ccccc3)cn2c1	-	-	?	?	-
COc1ccc2c(c1)OCC1=C2CCC2(C)C(=O)CC=C12 (configuration not stated)	20µM	?	?	-	?
CCOc1ccc(CN2C(=O)c3ccccc3Sc3ccc(C(=O)NCc4ccc(C)cc4)cc32)cc1	-	?	.	.	-
COc1cc(CN2CCN(Cc3cccc(OC)c3OC)CC2)cc(OC)c1	.	.	-	-	.
CCCCNC(=O)c1ccc2nc(-c3ccco3)c(-c3ccco3)nc2c1	16µM	?	-	-	?
COc1ccc(C(=O)/C=C/c2ccsc2)cc1CSCC(=O)O	.	.	10µM	10µM	.
CC(=O)Nc1ccc(N=Cc2nc(-c3ccc(C)cc3)oc2O)cc1	4.5µM	-	-	-	?
Cc1nc2ccccc2cc1OCc1ccc(Cl)cc1	?	-	?	3.5µM	-
COC(=O)/C=C1\N/C(=N\c2nc(C)cc(C)n2)N(c2ccc(C)c(C)c2)C1=O	-	-	11.2µM	?	-
COc1ccc2c(c1)CC(C(=O)N1CCC(C(N)=O)CC1)CO2 (configuration not stated)	-	-	.	.	-
COc1ccc(OC)c(/C=N/NC(=O)c2cc3c(OC)cc(OC)cc3[nH]2)c1	5µM	?	-	-	8.9µM[quencher]
O=C(O)CCCCCn1c(O)c(C=C2N=c3ccccc3=N2)sc1=S	13µM	-	-	-	?
CCN(C(=O)CSc1nc2ccccc2n1CC(=O)Nc1ccccc1C)c1ccccc1	-	-	.	.	-
CC1CCCN(CCCNC(=O)c2ccc3c(c2)N(Cc2ccccc2F)C(=O)c2ccccc2S3(=O)=O)C1 (configuration not stated)	-	-	-	?	?
O=C(/C=C/c1cccs1)Nc1sc2c(c1C(=O)O)CCCC2	.	.	?	-	.
COc1ccc(NC(=O)CSc2nc3ccccc3nc2N2CCC(C)CC2)cc1	-	-	.	.	-
CCOC(=O)NC(=S)c1ccc[nH]1	-	-	13µM	?	-
COc1cc(CNS(=O)(=O)c2ccc3c(c2)CC(C)N3C(=O)C2CCC2)cc(OC)c1OC (configuration not stated)	.	.	-	6.3µM	.
CC1=CC(=C2C(=O)c3ccccc3C2=O)C=C(C)N1Cc1ccco1	18µM	-	-	-	-
Cc1ccc(N2C(=O)[C@@H]3CSC(c4ccc(Cl)cc4)N3C2=O)cc1 (some centres not stated)	-	-	.	.	-
O=C(Nc1nc2n(n1)C(c1ccc(F)cc1)C=C(c1ccc(Cl)cc1)N2)c1ccco1 (configuration not stated)	-	-	.	.	-
SMILES	Tau ThT inhib	Tau FP inhib	RORgamma inh	VP16 counter	Tau fluor counter
Cc1ccc(S(=O)(=O)CCC(=O)c2cccc([N+](=O)[O-])c2)cc1	.	.	4µM	5µM	.
Cn1ccc(C(=O)NC(=S)N2CCSCC2)n1	-	-	11µM	-	-
O=C(Nc1nc(-c2cccc3ccccc23)cs1)c1cnccn1	?	-	14µM	?	-
CCC(C)[C@H]1CNC(=S)N1CCc1cccc2ccccc12 (some centres not stated)	-	-	2.5µM	4.5µM	-
Cc1cccc(-c2n[nH]c(=S)n2/N=C/c2ccc(C)s2)c1	-	-	11µM	5.6µM	-
COc1ccc(OCc2cc(C(=O)NC(C)Cn3cncn3)no2)c(Cl)c1 (configuration not stated)	.	.	-	-	.
CN(C)c1ccc(N=Cc2nc(-c3ccccc3)oc2OC(=O)c2ccccc2)cc1	?	-	-	-	-
Cc1cc(N(C)C)ccc1N=Nc1ccc2ncccc2c1	0.5µM	-	-	-	?
CCN(CC(=O)Nc1cc(OC)ccc1OC)Cc1nc2ccccc2c(=O)[nH]1	-	-	20µM	-	-
CCN(C(=S)NC(=O)c1ccccc1Br)C1CCCCC1	-	-	1µM	2.8µM	-

From PubChem
